A selection: hits, their analogues and other compounds. The true share with any hit is near 7.5%.
ELG1 genotox = inducers of genotoxicity in HEK293T ELG1-luciferase cells. HEK293T ELG1-luciferase reporter, luminescence, 16 h. 330,000 tested, 1.3% active. Potency, µM (top dose mostly 46 µM), without a hit: at the top dose activity change, positive = activation, actives largely listed as activators; also: % of control where 0% means no effect; nearly all actives have a fitted effect of over 60% in size
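Genotoxic stress is detected as increased luminescence from luciferase-tagged ELG1 in HEK293T cells, measured with ONE-Glo after a 16 hr treatment at 37 °C.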
NPC1 prom act = activates the NPC1 promoter; Huh7 NPC1 promoter luciferase reporter, 24 h; AID 485313; 320,000 tested, 2.4% active; Potency, µM (series often up to 9.22 µM), inactives show at the highest dose activation, hits mostly activators; also: % of control where 0% means no effect; nearly all actives have a fitted effect of over 60% in size
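Luminescence read-out of NPC1 promoter-driven luciferase in stably transfected Huh7 cells; compounds delivered in DMSO and left 24 h at 37C, 5% CO2, qHTS titration format.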
FLuc counter = counter-screen for miR-21 project: firefly luciferase inhibitors or activators. Potency, µM (series often up to 57.5 µM), without a hit: top-dose activity change, negative = inhibition, hits mostly inhibitors. purified FLuc, Km substrates, luminescence inhibition. 360,000 tested, 6.9% active. P08659;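 also: plate controls were vehicle for no effect and reference inhibitor for full effect; nearly all actives have a fitted effect of over 55% in size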
Target sequence (P08659 whole entry, looked up): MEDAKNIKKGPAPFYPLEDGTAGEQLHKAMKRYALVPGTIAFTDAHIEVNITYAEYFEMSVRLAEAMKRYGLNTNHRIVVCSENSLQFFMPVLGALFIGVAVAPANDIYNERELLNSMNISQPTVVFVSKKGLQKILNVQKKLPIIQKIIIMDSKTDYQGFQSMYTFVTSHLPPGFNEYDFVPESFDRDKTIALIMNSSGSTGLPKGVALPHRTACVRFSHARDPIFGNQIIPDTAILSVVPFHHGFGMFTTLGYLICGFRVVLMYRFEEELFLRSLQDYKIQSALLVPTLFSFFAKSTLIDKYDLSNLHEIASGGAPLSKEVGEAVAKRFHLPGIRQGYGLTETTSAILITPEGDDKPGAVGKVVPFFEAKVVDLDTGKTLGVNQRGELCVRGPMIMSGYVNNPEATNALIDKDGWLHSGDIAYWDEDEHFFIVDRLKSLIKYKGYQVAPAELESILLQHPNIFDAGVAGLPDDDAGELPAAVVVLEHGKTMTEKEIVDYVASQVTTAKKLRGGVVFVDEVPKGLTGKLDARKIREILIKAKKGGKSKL
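Biochemical qHTS of compounds, final roughly 60 µM downward over six points, against 10 nM purified firefly luciferase using Km concentrations of substrates (10 uM D-luciferin, 10 uM ATP) in Tris acetate pH 7.5 buffer; luminescence output.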
Rab9 promoter act = activates the Rab9 promoter | Huh7 Rab9 promoter-luciferase reporter, luminescence, 24 h | Potency, µM (doses to about 9.22 µM), for inactives: at the highest dose activation, negative = inhibition, most hits filed as activators | 320,000 tested, 2.8% active | AID 485297; also: % of control where 0% means no effect; nearly all actives have a fitted effect of over 60% in size
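Luciferase signal after 10 min detection reagent at ambient indicates Rab9 promoter upregulation; stably transfected Huh7 cells were treated 24 h with compound in DMSO at 37 °C, 5% CO2.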
SMN2 splice up = SMN2 splice variant enhancement. HEK293 SMN2-luciferase splicing reporter, luminescence, 30-36 h. Potency, µM (titrated, usually from 46.1 µM), without a hit: at the top dose activity change, positive = activation, most hits filed as activators. 210,000 tested, 2.8% active. AID 1458; also: % of control where 0% means no effect; nearly all actives have a fitted effect of over 55% in size
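HEK293 cells carry an SMN2 […]–luciferase reporter in which exon 7 inclusion puts luciferase in frame. Cells were plated 10-12 h before compound addition, then incubated 30-36 h at 37C. ONE-Glo luminescence was read; sodium butyrate at 4.5 mM final served as control.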
Active calls of the source: *; ? = inconclusive; · = no result given; [ ] = another dose, or the depositor's remark. Calls follow the shape of the dose curve; as a rule, active = well fitted curve in the direction sought with a large enough effect; inconclusive = small, poorly fitted or top-dose-only effect, or another doubt; inactive = no such curve, though single readings can be large; an effect the other way counts as inactive or inconclusive. Potency is read from the fitted curve at half-maximal effect.

SMILES	ELG1 genotox	NPC1 prom act	FLuc counter	Rab9 promoter act	SMN2 splice up
O=C(NCc1cc([N+](=O)[O-])ccc1O)c1cccnc1Sc1ccccc1	-1%	2%	17µM*	-3%	·
COc1ccc(CC2=CC(=O)c3ccccc3C2=O)cc1	12%	-5%	2.4µM*	17%	·
COC(=O)[C@@]1(Cc2ccc(OC)cc2)[C@@H]2[C@@H](CC(=O)[C@H]2CC(=O)C(=O)N2CCCC2)CN1C(=O)c1ccccc1	·	·	·	·	-3%
O=c1[nH]c(/C=C/c2ccccn2)nc2ccccc12	?	1.6µM*	19µM*	1.6µM*	·
CC1CCN(Cc2c(O)ccc3c(=O)c(-c4nc5ccccc5s4)c(N)oc23)CC1	-1%	-4%	11µM*	-4%	20%
COCCn1c(C)cc(C(=O)COC(=O)CNC(=O)c2ccccc2)c1C	11%	-2%	?	-4%	3%
N#Cc1nc(-c2ccc(Cl)cc2)oc1NCCc1ccccn1	8.2µM*	?	-10%	?	22%
Cc1ccc(-c2nnc(-c3ccc(NC(=O)c4ccco4)cc3)o2)cc1	14%	7%	-8%	1%	-3%
CCN(Cc1ccc2c(c1)OCO2)C(=O)/C=C/c1cccc(Br)c1	13%	0%	-14%	2%	·
COc1[nH]c(/N=C/c2ccccc2)c(C#N)c1C#N	0%	2%	?	2%	-11%
Cc1ccc(NC(=O)CCc2c(C)nn(-c3ccc(N4CCOCC4)nn3)c2C)cc1	11%	6%	?	25%	·
CC(C)(C)NC(=O)NC(=O)CSc1nnc(COc2ccccc2Cl)o1	-3%	-2%	17µM*	-7%	13%
N=c1oc2ccccc2cc1-c1nc(-c2ccccc2)cs1	8%	2%	4.8µM*	12%	2%
O=C(O)CCC(=O)N1CCN(c2ccccn2)CC1	-1%	-2%	3%	10%	2%
CCCCNC(=S)NNC(=O)c1cc(C2CC2)nc2ccccc12	1%	-6%	24µM*	1%	·
O=C(N/N=C/c1ccccc1)c1ccc2c(c1)OCO2	?	0.56µM*	?	0.4µM*	·
Nc1nc(-c2ccc(NC(=O)c3ccco3)cc2)cs1	?	0.71µM*	0.67µM*	0.79µM*	·
O=C(NC1CCCC1)C(c1ccccn1)N(C(=O)c1csnn1)c1ccccc1Br (stereo not given)	0%	1%	1%	2%	·
Cn1nnc(-c2ccc(OCc3ccccc3F)cc2)n1	9.2µM*	0.63µM*	1.9µM*	1µM*	8.9µM*
CC(C#N)Sc1ncnc2sc(-c3ccccc3)cc12 (stereo not given)	0%	1%	?	4%	·
COc1ccc2c(c1)CC/C(=C\C=C\c1ccccc1)C2=O	9%	18%	2.7µM*	8%	?
O=C(Nc1cccc(Br)c1)c1cc(-c2ccc3c(c2)OCCO3)on1	·	·	0.67µM*	·	·
Cc1cc(NC(=O)c2cc(-c3ccc(Br)cc3)on2)no1	4%	-2%	-1%	-1%	10%
CCC(C)c1ccccc1N1CC(C(=O)NCCCn2nc(C)cc2C)CC1=O (stereo not given)	0%	-3%	-2%	4%	·
Oc1ccccc1CNc1ccc(Br)cn1	-2%	?	9.5µM*	?	?
SMILES	ELG1 genotox	NPC1 prom act	FLuc counter	Rab9 promoter act	SMN2 splice up
CCC(=O)N/C(N)=N/c1nc(C)c2cc(C)c(C)cc2n1	7%	-23%	?	-16%	·
CCc1ccc(OCC(=O)O/N=C(\N)c2ccncc2)cc1	?	15%	?	14%	·
O=C(CSc1nc(=O)n(CCCN2CCOCC2)c2c1CCC2)Nc1ccc([N+](=O)[O-])cc1	2%	7%	2%	0%	·
CCOC(=O)Cc1csc(NC(=O)COc2ccc3c(c2)CCC3)n1	4%	-1%	12µM*	0%	·
O=C(CCc1ccccc1)Nc1ccc(F)cc1F	?	27%	?	?	14%
O=C(COC(=O)Cc1ccccc1F)Nc1ccc(SC(F)F)cc1	0%	-2%	13µM*	-3%	?
Cc1cc(C)c(C)c(OCC(=O)O/N=C(\N)c2ccccn2)c1	0%	0%	-9%	-4%	-10%
CCOC(=O)C(C)Sc1nc(-c2ccco2)cc(C(F)(F)F)c1C#N (stereo not given)	1%	2%	5%	-4%	0%
Cc1ccc(CNC(=O)c2ccc(Cn3cc(-c4ccc(C)cc4)nc3-c3ccncc3)cc2)cc1	?	?	11µM*	2.8µM*	·
COC(=O)C1=C(C)NC2=C(C(=O)c3ccccc32)C1c1cccc(OC)c1 (stereo not given)	4%	-1%	-3%	14%	·
O=S(=O)(Nc1cccc(-c2ccc(N3CCOCC3)nn2)c1)c1cc(Cl)ccc1Cl	?	19%	7.6µM*	?	·
Cc1ccc(-c2cc3ncc(C(=O)c4cc([N+](=O)[O-])ccc4O)cn3n2)cc1	·	·	9.5µM*	·	-9%
Cc1ccc(Cn2cccc(NC(=O)NC3CCCCC3)c2=O)cc1	-5%	1%	17µM*	-4%	-50%
COc1ccc(C(=O)Cn2nnc(-c3ccccc3NC(=O)C3CC3)n2)cc1	-4%	-2%	-1%	4%	-17%
O=C(NCc1ccccc1)Nc1cccn(Cc2ccc(F)cc2)c1=O	0%	0%	?	-3%	-48%
COC(=O)c1sccc1NC(=O)Nc1ccc(F)cc1	11%	1%	8.5µM*	0%	·
CCOc1ccc(-c2noc(CCC(=O)NC3CCCCC3)n2)cc1OC	1%	-1%	1%	1%	·
CSc1ccccc1NC(=O)Nc1ccc(F)c(Cl)c1	2%	16%	12µM*	15%	6%
CC1CCCC(C)N1C(=O)COC(=O)c1ccc(S(=O)(=O)N(C)c2ccccc2)cc1 (stereo not given)	1%	·	·	·	·
Cc1cc(C(=O)O/N=C(\N)c2ccc(C(C)(C)C)cc2)no1	10%	3.5µM*	6µM*	1.8µM*	·
COc1cccc(CC(=O)OC(C)C(=O)Nc2ccc(N3CCOCC3)cc2)c1 (stereo not given)	13%	8%	1%	9%	·
CSCCC1NC(=O)N(CC(=O)Nc2ccc(N3CCCCC3)cc2)C1=O (stereo not given)	1%	11%	12µM*	-6%	-9%
Cc1ccc(S(=O)(=O)Nc2cc(C)cn(Cc3ccc(F)cc3)c2=O)cc1	-16%	2%	3%	0%	·
c1ccc(-c2ccc(-c3ccccn3)nn2)nc1	10%	0.32µM*	1.3µM*	0.32µM*	7.1µM*
CC(C)Oc1ccc(N2CC(C(=O)OCC(=O)NCc3ccccc3)CC2=O)cc1 (stereo not given)	0%	-1%	2%	-7%	7%
Cc1[nH]nc(SCC(=O)NCc2ccc(Cl)cc2)c1[N+](=O)[O-]	0%	1%	6%	-3%	-2%[1.84 µM]
COc1ccccc1N1CCN(/N=C\c2ccccc2)CC1	?	?	15µM*	?	·
O=C(NCCN1CCOCC1)c1cccc(NS(=O)(=O)c2ccc(Br)cc2)c1	-2%	2%	5%	1%	·
COc1cc(NC(=O)c2cccs2)ccc1NC(=O)c1ccco1	18µM*	30%	?	?	11µM*
CC1CCN(C2=NC(=O)/C(=C/c3ccccc3F)S2)CC1	9.2µM*	?	3.4µM*	15%	·
